The whole screen tested about 59,000 compounds, of which about 6,200 (11%) were called active. Not shown: some 9% with an inconclusive outcome. Cut-off read from the data, not from the text of the source: active = max dye-equivalent concentration above about 10 nM; inconclusive = mostly about 1.1 nM to 9.6 nM; inactive = weaker than that. The list comes from a sample in which actives are over-represented; it also holds similar structures and randomly drawn compounds.

The experiment is described as follows: qHTS Assay for Spectroscopic Profiling in 4-MU Spectral Region. Particulars: compound autofluorescence, 340/450 nm, 4-MU equivalents; hits give high values. The method in brief:
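Compounds in 100 mM Tris, pH 8.0, incubated 15 min at room temperature, then fluorescence read at 340 nm excitation/450 nm emission. Signal converted to 4-MU dye-equivalent concentration using an on-plate six-point 4-MU standard curve.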
In general terms: In qHTS, concentration-response curves come from the screen itself.
Consider `CCOC(=O)C1CCN(C(=O)C2CCN(S(=O)(=O)CC)CC2)CC1`, for which the max dye-equivalent concentration entry was “inactive”.
The value for `O=C1CN(C(=O)COC(=O)C2CC(=O)N(Cc3ccco3)C2)c2ccccc2N1` (stereo not given) was “inactive”.
Regarding `c1cnn(-c2cc(N3CCOCC3)ncn2)c1`, the max dye-equivalent concentration entry was “inactive”.
The value for `O=c1cc(-c2ccccc2)[nH]c2nc(Cl)ccc12` was 76 nM (active); that for `CCCCC[C@H](O)CCCC(=O)O` was “inactive”; that for `COc1ccc(CCn2nnnc2C(c2ccccc2)N2CCN(C)CC2)cc1OC` (stereo not given) was “inactive”.
As to `CCC(c1nnnn1Cc1ccco1)N(Cc1cc2cc(OC)ccc2[nH]c1=O)C1CCCCC1` (stereo not given), the max dye-equivalent concentration is 22 nM (active).
`CCOc1cc(C(=O)N2CCc3cc(OC)c(OC)cc3C2)ccc1OC(F)F`: the max dye-equivalent concentration entry is “inactive”.
For the molecule `CCOCCCNS(=O)(=O)Cc1ccccc1`, the max dye-equivalent concentration result is “inactive”.
The value for `COc1ccc(S(=O)(=O)N2CCN(c3ncnc4c(-c5ccccc5)nsc34)CC2)cc1` was 88 nM (active); that for `Cc1ccc(NC(=O)c2nc[nH]c2C(=O)N2CCCCC2)c(C(=O)c2ccccc2)c1` was “inactive”; that for `Cc1cc(C(=O)OCC(=O)NCc2ccco2)c(C)n1-c1ccccc1` was “inactive”.
In the case of `Cn1c(=O)c2c(nc(N3CCCCCC3)n2CC(O)COc2ccc(Cl)cc2)n(C)c1=O` (stereo not given), the max dye-equivalent concentration is 38 nM (active).
The result for `Cc1cc(C)c2cc(CN(Cc3cccs3)Cc3nnnn3CC3CCCO3)c(=O)[nH]c2c1` (stereo not given) reads “inactive”.
The result for `O=C(NCc1ccccn1)Nc1ccc(F)cc1` reads “inactive”.
The result for `Cc1ccc(-n2c(N)c(C(=O)N3CCOCC3)sc2=S)c(C)c1` reads “inactive”; that for `COC(=O)[C@H](Cc1ccccc1)NC(=O)N1CC(C)OC(C)C1` (stereo not given in full), “inactive”.
Take `COc1c(C(=O)N2CCCC2)ccc2ccccc12`: the max dye-equivalent concentration result was “inactive”.
The result for `Clc1ccc(C(c2ccc(Cl)cc2)n2cc[n+](C[C@@H](OCc3ccc(Cl)cc3Cl)c3ccc(Cl)cc3Cl)c2)cc1` reads “inactive”.
As for `CCOC(=O)c1[nH]c2ccc(C)cc2c1N=C(C)N(C)C`, the max dye-equivalent concentration was 31 nM (active).
Turning to `COCCNc1ccnc(-c2cccc(NS(C)(=O)=O)c2)n1`, the max dye-equivalent concentration result is “inactive”.
The result for `O=C(COc1ccccc1F)NC1CC1` reads “inactive”; that for `C#CCNc1nc(C(C)C)nc2c1nnn2Cc1ccccc1F`, “inactive”; that for `COc1ccc(C(=O)CSc2nnc(COc3ccccc3)n2Cc2ccco2)cc1`, “inactive”.
The result for `Fc1cc(F)c2nc(N3CCOCC3)sc2c1` reads “inactive”; that for `COCCn1c(=O)[nH]c2cc(C(=O)NCc3cccnc3)ccc2c1=O`, 41 nM (active).
The value for `CCN(CC)C(=O)c1sc(NC(=O)c2ccco2)c(C#N)c1C` was “inactive”; that for `CC(=O)OCc1cc2cc(C)ccc2[nH]c1=O` was “inactive”; that for `COc1ncc2nc(-c3ccc(Cl)cc3)c(=O)n(C)c2n1` was 27 nM (active).
On to `CN(C(=O)c1ccno1)c1nnc(-c2cccnc2)s1`, for which the max dye-equivalent concentration entry is “inactive”.
As to `COC(=O)C(C)N(C#N)c1nc(C)nc(C)n1` (stereo not given), the max dye-equivalent concentration result was “inactive”.
`Cc1cc(C)n(-c2nc(SCC(=O)N3CCCC3)c3c4c(sc3n2)CCCC4)n1`: the max dye-equivalent concentration entry is “inactive”.
The value for `CCCS(=O)(=O)N1CCC(C(=O)NCCc2ccc(OC)c(OC)c2)CC1` was “inactive”; that for `COc1ccc2c(CC(=O)Nc3nnc(C4CC4)s3)coc2c1` was 11 nM (active).
The value for `Cc1cccc(CNc2cc(-c3ccccc3Cl)ncn2)c1` was “inactive”; that for `COc1ccc(C2C(C(=O)Nc3ccccc3OC)=C(C)Nc3nnnn32)c(OC)c1` (stereo not given) was “inactive”.
The value for `Cc1onc(-c2ccccc2)c1C(=O)N1CCOCC1` was “inactive”.
Consider `COC(=O)Nc1ncc(CN2C(=O)c3ccccc3C2=O)s1`, for which the max dye-equivalent concentration entry was “inactive”.
The result for `CC1CCc2sc3nc(N4CCN(CCO)CC4)n4ncnc4c3c2C1` (stereo not given) reads “inactive”.
As to `Cc1ccc(C)c(S(=O)(=O)N2CC(=O)Nc3ccccc32)c1`, the max dye-equivalent concentration result is “inactive”.
The result for `C=CCn1c(N)c(S(=O)(=O)c2cccs2)c2nc3ccccc3nc21` reads 3700 nM (active); that for `Cn1c(=O)cc(OCCCC(=O)N2CCN(c3ccccn3)CC2)c2ccccc21`, “inactive”.
Regarding `CCNc1nc(SCCOc2ccccc2)nc(N(C)C)n1`, the max dye-equivalent concentration result is “inactive”.
The value for `FC(F)(F)c1ccccc1-c1nc(-n2ccnc2)c2ccccc2n1` was “inactive”.
The result for `COc1ccc(CC(=O)Nc2nc3n(n2)C(c2ccccc2)CC(=O)N3)cc1OC` (stereo not given) reads “inactive”.
The value for `COc1cccc(Cn2c(=O)c(-c3cc(F)cc(F)c3)nc3cnc(OC)nc32)c1` was “inactive”; that for `CCCCN(C)C(=O)C1CCN(Cc2ccccn2)CC1` was “inactive”.
`CC(=O)c1c(C)n(-c2ccc(N(C)C)cc2)c2ccc(OCC(N)=O)cc12`: the max dye-equivalent concentration result was “inactive”.
The result for `CS(=O)(=O)N1CCC[C@@]2(CCN(c3ccncc3)C2)C1` reads “inactive”; that for `COC(=O)c1ccc(CSc2nncn2C)cc1`, “inactive”.

Source of the values: PubChem BioAssay AID589 (National Center for Advancing Translational Sciences (NCATS), 2007).
